Reference: PubChem BioAssay (NCATS)
Results filed as inconclusive are left out. The source made the active and inactive calls. Unless noted, the call rests on the fitted dose curve; in most records, active means well fitted curve in the direction sought with a large enough effect; inconclusive means small, poorly fitted or top-dose-only effect, or another doubt; inactive means no such curve, though single readings can be large; an effect the other way counts as inactive or inconclusive.

Assays:
[1] = biological target: Lysosomal acid glucosylceramidase (Homo sapiens) (UniProt P04062); test: Glucocerebrosidase-p2 (AID 348; in the data active means potency below about 10 µM; further: potency means the concentration at half of the fitted maximal effect); settings: purified GBA, blue fluorogenic substrate, 40 min
Procedure, shortened: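 Compounds titrated from 0.6 nM upwards against 0.2 nM enzyme in pH 5.9 citric acid/KH2PO4, taurocholate, tween-20; blue fluorogenic substrate 80 uM, 40 min room temperature, stopped and read Ex 365/Em 440 for AC50.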

[2] = AP1 Signaling Pathway (AID 357; active means well fitted curve in either direction with a large enough effect, not every such curve was filed as active;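 further: ME-180 reporter cells stimulated with EGF at its EC50 level; on the % scale 0 is the no-effect control and ±100 the full control effect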); settings: ME-180 AP-1-bla reporter, EGF-induced, beta-lactamase ratio, 5 h; at 7.69 µM (top of the series) unless noted
Procedure, shortened: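 Beta-lactamase reporter under AP-1 response element, ME-180 background. Stimulus: EC50 EGF. Compound exposure 5 h, 37 °C. Detection: CCF4, 2.5 h RT, 460/530 nm. Values: AC50 from titration.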

[3] = NFAT Signaling Pathway (AID 444; active means well fitted curve in either direction with a large enough effect, not every such curve was filed as active;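 further: carbachol stimulus at about its EC50 of 1 µM final; on the % scale 0 is the no-effect control and ±100 the full control effect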); settings: Jurkat NFAT-bla M1, carbachol, beta-lactamase ratio, 5 h; at 7.69 µM (top of the series) unless noted
Procedure, shortened: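 Jurkat cells carrying an NFAT-driven β-lactamase reporter and co-transfected muscarinic M1 receptor were treated with compound plus carbachol (1 uM final, an EC50 level) for 5 h at 37 °C. CCF4 loading followed for 1 h at RT; 460/530 nm ratio gave %activity.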

[4] = Stat Signaling Pathway (AID 446; active means well fitted curve in either direction with a large enough effect, not every such curve was filed as active;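 further: ME-180 cervical cancer cells given 40 pM IL-6 alongside compound; SIE-controlled beta-lactamase reporter measured as 460/530 nm FRET emission ratio; on the % scale 0 is the no-effect control and ±100 the full control effect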); settings: ME-180 SIE beta-lactamase reporter, IL-6 stimulated, 5 h; at 7.69 µM (top of the series) unless noted
Procedure, shortened: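 Reporter line: ME-180 cervical carcinoma, SIE-beta-lactamase. Treatment: compound with 40 pM IL-6, 5 hrs, 37 C, in low-serum OPTI-MEM with 10 mM HEPES pH 7.3. Detection: 460/530 nm fluorescence.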

[5] = biological target: Glucocorticoid receptor (Homo sapiens) (UniProt P04150); test: GR-GFP Redistribution (AID 450;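 active means compounds whose dose series gives a full or clear partial fitted curve of increased nuclear translocation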; further: potency means the concentration at half of the fitted maximal effect); settings: U2OS GR-GFP nuclear translocation, laser cytometry, 2 h
[6] = biological target: Mitogen-activated protein kinase 10 (Mus musculus) (UniProt Q61831); test: JNK3 AlphaScreen Assay (AID 530; active means well fitted curve in either direction with a large enough effect, not every such curve was filed as active;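 further: kinase came from lysate of stimulated human HepG2 cells; signal reports phosphorylation of biotinylated GST-cJun 1-79 at Ser73 with 10 µM ATP; on the % scale 0 is the no-effect control and ±100 the full control effect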); settings: JNK3 lysate, c-Jun phosphorylation; series mostly up to 57.1 µM
Procedure, shortened: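 Inhibitors reduce antibody binding to phosphorylated biotin-cJun, lowering AlphaScreen luminescence. Lysates from HepG2 cells pre-activated by IL-1beta plus TNF-alpha supplied JNK3; compounds were titrated.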

[7] = biological target: 3',5'-cyclic-AMP phosphodiesterase 4B (Homo sapiens) (UniProt Q07343); test: qHTS Assay for Inhibitors of PDE-IV (AID 607; active means well fitted activation curve with a large enough effect in the main read-out, with a control signal flat, not every such curve was filed as active; further: % of control where 0% means no effect); settings: HEK293 ACTOne CNG channel cells, membrane potential fluorescence; series mostly up to 22.9 µM
Procedure, shortened: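 Cell-based read-out of cAMP via a modified cyclic nucleotide-gated channel and membrane potential dye (535/590 nm) in HEK293 cells expressing PDE4 endogenously. Compounds tested up to 22.9 uM final; 100 uM RO 20-1724 reference.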

[8] = biological target: Cytochrome P450 3A4 (Homo sapiens) (UniProt P08684); test: qHTS Assay for Activators of Cytochrome P450 3A4 (AID 885); settings: recombinant CYP3A4, Luciferin-PPXE luminescence, 60 min; series mostly up to 57.1 µM; further: nearly all actives have a fitted effect of over 65% in size
Procedure, shortened: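 Signal was normalized against complete inhibition by 57 uM ketoconazole. The reaction used 20nM CYP3A4 with 25uM Luciferin-PPXE, 10-min compound preincubation and a 60-min NADPH-supported step at RT.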

[9] = qHTS Assay for Identification of Small Molecule Agonists for Hypoxia Response Element Signaling Pathway (AID 914; active means well fitted activation curve with a large enough effect in the signal ratio, with a control signal flat, not every such curve was filed as active; the % refers to the signal ratio; further: potency means the concentration at half of the fitted maximal effect; on activation: % of control where 0% means no effect); settings: ME-180 (cervical carcinoma) HRE-bla reporter, beta-lactamase ratio, CoCl2, 17 h; activation: active compounds read high
Procedure, shortened: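 HRE-bla ME-180 cells with beta-lactamase reporter under hypoxia response element, compounds with EC50 CoCl2 for 17 hours at 37 C. CCF4 substrate, 460nm/530nm emission ratio gave %Activity; AC50 from titration series.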

[10] = biological target: Dual specificity protein kinase CLK4 (Homo sapiens) (UniProt Q9HAZ1); test: qHTS Assay for Inhibitors of CDC-like Kinase 4 (Kinase-Glo Assay) (AID 1770); settings: recombinant Clk4, Kinase-Glo ATP depletion luminescence; series mostly up to 66.7 µM; further: nearly all actives have a fitted effect of over 65% in size; further: potency means the concentration at half of the fitted maximal effect
Procedure, shortened: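 Clk4 25 nM, RS peptide 100 uM, ATP 1 uM, pH 7.5 Tris, 10 mM MgCl2, 2.5 mM DTT; 4.5 h RT; ATP depletion read by Kinase-Glo luminescence.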

[11] = biological target: Dual specificity protein kinase CLK4 (Homo sapiens) (UniProt Q9HAZ1); test: qHTS Assay for Inhibitors of CDC-like Kinase 4 (ADP-Glo Assay) (AID 1771); settings: recombinant CLK4, ADP-Glo luminescence; series mostly up to 80 µM; further: nearly all actives have a fitted effect of over 70% in size; further: potency means the concentration at half of the fitted maximal effect
Procedure, shortened: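 25 nM Clk4 with 100 uM RS repeat peptide and 1 uM ATP (final) in buffer with 2 mM MgCl2, 0.5 mM EGTA, 2.5 mM DTT, 0.01% Triton X-100; 1 h at room temperature; ADP-Glo luminescence for ADP formed.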

[12] = biological target: Dual specificity protein kinase CLK4 (Homo sapiens) (UniProt Q9HAZ1); test: qHTS Assay for Inhibitors of CDC-like Kinase 4 (ADP-FP Assay) (AID 1795); settings: Transcreener ADP fluorescence polarization; series mostly up to 50 µM; further: nearly all actives have a fitted effect of over 60% in size; further: potency means the concentration at half of the fitted maximal effect
Procedure, shortened: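 Kinase activity was followed as ADP output, converted from fluorescence polarization with a calibration curve. Reactions ran one hour at low ATP (1 uM) with RS peptide substrate.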

[13] = Primary qHTS for small molecule stabilizers of the endoplasmic reticulum resident proteome: Secreted ER Calcium Modulated Protein (SERCaMP) assay (AID 1508630); settings: SH-SY5Y GLuc-SERCaMP (Gaussia luciferase released on ER calcium loss) secretion, thapsigargin, luminescence; series mostly up to 38.4 µM; further: on the % scale 0 is the no-effect control and ±100 the full control effect
Procedure, shortened: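 GLuc-SERCaMP-expressing SH-SY5Y cells, pretreated 16 h with compound, are challenged with thapsigargin to empty ER calcium stores; after 4 h, coelenterazine is added directly to the medium and luminescence is imaged.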

[14] = biological target: Glucocorticoid receptor (Homo sapiens) (UniProt P04150); test: GR-EFC Redistribution (AID 451; calls by dose curve; further: potency means the concentration at half of the fitted maximal effect); settings: CHO-K1 GR-EFC translocation, beta-gal luminescence, 2 h
Procedure, shortened: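 CHO-K1 cells stably expressing nuclear-localized β-gal enzyme acceptor and GR fused C-terminally to the enzyme donor fragment; ligand-driven nuclear translocation restores β-gal by complementation. Compounds titrated up to 46 uM final, 2 h at 37 °C; luminescence read.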

[15] = biological target: Ubiquitin carboxyl-terminal hydrolase 1 (Homo sapiens) (UniProt O94782); test: Inhibitors of USP1/UAF1: Pilot qHTS (AID 504865); settings: purified USP1/UAF1, Ub-rhodamine cleavage fluorescence; series mostly up to 54.9 µM; further: nearly all actives have a fitted effect of over 35% in size; further: potency means the concentration at half of the fitted maximal effect
Procedure, shortened: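 Enzyme-free wells gave the negative control, while test wells held 1nM USP1/UAF1 preincubated with compound for 15 min at room temperature. Ub-Rho at 150nM final started the reaction, and fluorescence at 480/540 nm was recorded kinetically.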

[16] = biological target: Cytochrome P450 3A4 (Homo sapiens) (UniProt P08684); test: qHTS Assay for Inhibitors and Substrates of Cytochrome P450 3A4 (AID 884); settings: recombinant CYP3A4, Luciferin-PPXE luminescence; series mostly up to 57.1 µM; further: potency means the concentration at half of the fitted maximal effect; nearly all actives have a fitted effect of over 50% in size
Procedure, shortened: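 20 nM human CYP3A4 with 25 uM Luciferin-PPXE (at KM) in 200 mM KPO4, preincubated 10 min with compound; NADPH regeneration started a 60 min RT reaction. Luciferin detected by luminescence, normalized to 57 uM ketoconazole as full inhibition.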

[17] = biological target: Cytochrome P450 2C19 (Homo sapiens) (UniProt P33261); test: qHTS Assay for Inhibitors and Substrates of Cytochrome P450 2C19 (AID 899); settings: recombinant CYP2C19, luciferin-H EGE luminescence; series mostly up to 57.1 µM; further: potency means the concentration at half of the fitted maximal effect; nearly all actives have a fitted effect of over 60% in size
Procedure, shortened: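 In 50mM KPO4, the reaction held 5nM enzyme and KM-level (10uM) Luciferin-H EGE; it ran 60 min at 37C after NADPH regeneration and a 10 min compound preincubation. Luminescence values were scaled to 57uM ketoconazole as complete inhibition.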

Chain of Cytochrome P450 3A4 (Homo sapiens) (P08684 whole entry, looked up): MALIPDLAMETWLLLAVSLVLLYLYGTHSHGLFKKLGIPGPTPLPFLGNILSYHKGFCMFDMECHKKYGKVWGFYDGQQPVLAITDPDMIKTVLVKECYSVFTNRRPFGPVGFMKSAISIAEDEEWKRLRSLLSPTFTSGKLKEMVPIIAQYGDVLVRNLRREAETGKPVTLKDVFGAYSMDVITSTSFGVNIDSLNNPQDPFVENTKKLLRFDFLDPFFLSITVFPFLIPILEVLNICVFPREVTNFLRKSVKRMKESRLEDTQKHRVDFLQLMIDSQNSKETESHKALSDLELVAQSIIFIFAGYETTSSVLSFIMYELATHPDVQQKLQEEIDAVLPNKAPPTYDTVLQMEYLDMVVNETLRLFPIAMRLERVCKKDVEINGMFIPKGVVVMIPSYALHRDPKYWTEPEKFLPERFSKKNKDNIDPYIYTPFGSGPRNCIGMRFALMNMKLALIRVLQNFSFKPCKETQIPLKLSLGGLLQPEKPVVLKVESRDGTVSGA
Chain of Lysosomal acid glucosylceramidase (Homo sapiens) (P04062 whole entry, looked up): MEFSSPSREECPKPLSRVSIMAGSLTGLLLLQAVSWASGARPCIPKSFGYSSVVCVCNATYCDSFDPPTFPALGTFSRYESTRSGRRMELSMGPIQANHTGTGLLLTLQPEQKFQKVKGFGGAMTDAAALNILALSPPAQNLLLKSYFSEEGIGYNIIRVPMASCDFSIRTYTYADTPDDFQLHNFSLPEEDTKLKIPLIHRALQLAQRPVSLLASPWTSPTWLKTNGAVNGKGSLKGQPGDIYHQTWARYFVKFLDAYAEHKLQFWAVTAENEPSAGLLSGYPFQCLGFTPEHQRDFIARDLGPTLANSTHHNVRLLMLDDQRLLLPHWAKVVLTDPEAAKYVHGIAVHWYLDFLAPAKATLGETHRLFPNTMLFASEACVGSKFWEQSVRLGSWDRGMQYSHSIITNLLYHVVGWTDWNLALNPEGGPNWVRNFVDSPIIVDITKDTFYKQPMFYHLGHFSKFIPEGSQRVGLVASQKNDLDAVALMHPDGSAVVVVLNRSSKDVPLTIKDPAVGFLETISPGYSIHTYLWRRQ
Chain of Dual specificity protein kinase CLK4 (Homo sapiens) (Q9HAZ1 whole entry, looked up): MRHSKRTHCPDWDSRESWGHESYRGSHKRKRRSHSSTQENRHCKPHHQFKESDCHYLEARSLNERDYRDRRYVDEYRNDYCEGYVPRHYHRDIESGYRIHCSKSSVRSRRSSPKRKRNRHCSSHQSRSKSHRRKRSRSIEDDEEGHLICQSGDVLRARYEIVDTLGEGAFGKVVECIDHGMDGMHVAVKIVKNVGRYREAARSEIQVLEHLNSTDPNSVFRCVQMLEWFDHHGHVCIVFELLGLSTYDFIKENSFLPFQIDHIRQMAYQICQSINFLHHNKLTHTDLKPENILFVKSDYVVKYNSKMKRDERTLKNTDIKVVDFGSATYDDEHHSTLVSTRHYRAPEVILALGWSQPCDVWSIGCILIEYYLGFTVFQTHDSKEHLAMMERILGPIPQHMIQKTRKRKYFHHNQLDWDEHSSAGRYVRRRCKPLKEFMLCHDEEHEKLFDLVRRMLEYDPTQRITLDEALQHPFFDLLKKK
Chain of 3',5'-cyclic-AMP phosphodiesterase 4B (Homo sapiens) (Q07343 whole entry, looked up): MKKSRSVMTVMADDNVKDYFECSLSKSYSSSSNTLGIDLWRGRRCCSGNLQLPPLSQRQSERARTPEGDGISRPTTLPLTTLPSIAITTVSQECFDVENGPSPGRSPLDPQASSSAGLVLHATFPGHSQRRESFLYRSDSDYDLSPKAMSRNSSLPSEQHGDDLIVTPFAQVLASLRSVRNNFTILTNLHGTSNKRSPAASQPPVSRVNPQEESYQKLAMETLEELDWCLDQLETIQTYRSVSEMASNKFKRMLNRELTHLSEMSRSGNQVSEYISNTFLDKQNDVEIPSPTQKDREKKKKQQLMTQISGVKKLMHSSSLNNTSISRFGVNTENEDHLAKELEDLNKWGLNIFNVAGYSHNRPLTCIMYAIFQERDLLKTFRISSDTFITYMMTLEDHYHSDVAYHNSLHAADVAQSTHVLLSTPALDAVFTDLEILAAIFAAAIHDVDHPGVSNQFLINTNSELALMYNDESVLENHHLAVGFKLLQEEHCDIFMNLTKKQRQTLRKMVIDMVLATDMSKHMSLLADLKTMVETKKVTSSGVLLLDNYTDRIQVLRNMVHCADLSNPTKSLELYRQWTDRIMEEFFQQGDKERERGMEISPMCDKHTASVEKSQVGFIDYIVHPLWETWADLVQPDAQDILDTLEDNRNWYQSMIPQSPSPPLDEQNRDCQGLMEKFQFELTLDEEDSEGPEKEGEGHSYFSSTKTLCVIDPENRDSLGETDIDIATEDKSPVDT
Chain of Glucocorticoid receptor (Homo sapiens) (P04150 whole entry, looked up, the tested form may be a part): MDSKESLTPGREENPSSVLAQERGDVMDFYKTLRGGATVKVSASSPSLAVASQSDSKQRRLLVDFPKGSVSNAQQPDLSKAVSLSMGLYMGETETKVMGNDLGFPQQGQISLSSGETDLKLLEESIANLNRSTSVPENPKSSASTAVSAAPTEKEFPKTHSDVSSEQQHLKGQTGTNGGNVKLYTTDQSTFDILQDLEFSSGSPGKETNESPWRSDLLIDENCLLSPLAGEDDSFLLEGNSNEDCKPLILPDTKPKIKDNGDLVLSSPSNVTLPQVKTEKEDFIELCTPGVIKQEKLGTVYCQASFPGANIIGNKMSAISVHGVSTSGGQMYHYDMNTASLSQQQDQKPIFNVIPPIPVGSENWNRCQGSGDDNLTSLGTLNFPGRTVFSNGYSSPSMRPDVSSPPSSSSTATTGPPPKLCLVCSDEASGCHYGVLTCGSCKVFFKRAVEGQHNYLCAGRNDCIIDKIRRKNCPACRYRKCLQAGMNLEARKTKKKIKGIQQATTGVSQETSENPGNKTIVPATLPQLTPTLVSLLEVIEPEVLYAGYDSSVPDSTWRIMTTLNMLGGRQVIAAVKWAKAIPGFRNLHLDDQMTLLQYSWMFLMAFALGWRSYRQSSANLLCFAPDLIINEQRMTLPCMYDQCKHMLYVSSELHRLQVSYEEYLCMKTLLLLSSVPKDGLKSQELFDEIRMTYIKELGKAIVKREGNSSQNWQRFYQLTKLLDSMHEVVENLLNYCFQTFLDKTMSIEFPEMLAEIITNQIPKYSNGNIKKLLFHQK
Chain of Ubiquitin carboxyl-terminal hydrolase 1 (Homo sapiens) (O94782 whole entry, looked up): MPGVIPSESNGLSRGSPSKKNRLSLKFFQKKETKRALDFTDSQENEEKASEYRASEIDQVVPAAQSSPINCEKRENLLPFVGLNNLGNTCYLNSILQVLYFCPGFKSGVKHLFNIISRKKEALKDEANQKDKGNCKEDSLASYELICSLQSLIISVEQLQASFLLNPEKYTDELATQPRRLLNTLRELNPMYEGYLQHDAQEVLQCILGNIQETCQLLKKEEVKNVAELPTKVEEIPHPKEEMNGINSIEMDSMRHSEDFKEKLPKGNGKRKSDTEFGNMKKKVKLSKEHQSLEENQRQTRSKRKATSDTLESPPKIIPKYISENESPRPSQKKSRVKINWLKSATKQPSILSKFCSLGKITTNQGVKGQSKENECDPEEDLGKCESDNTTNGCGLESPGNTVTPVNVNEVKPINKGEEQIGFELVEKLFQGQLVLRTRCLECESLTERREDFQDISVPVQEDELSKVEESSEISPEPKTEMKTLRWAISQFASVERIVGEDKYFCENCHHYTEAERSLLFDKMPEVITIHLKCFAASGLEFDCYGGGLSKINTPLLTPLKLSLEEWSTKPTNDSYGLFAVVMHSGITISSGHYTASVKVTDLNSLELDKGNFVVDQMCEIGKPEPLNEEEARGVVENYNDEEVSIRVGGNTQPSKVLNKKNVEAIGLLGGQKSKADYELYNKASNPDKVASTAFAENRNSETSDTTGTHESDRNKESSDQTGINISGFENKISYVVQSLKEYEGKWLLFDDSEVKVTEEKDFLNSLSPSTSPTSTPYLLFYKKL
Chain of Cytochrome P450 2C19 (Homo sapiens) (P33261 whole entry, looked up): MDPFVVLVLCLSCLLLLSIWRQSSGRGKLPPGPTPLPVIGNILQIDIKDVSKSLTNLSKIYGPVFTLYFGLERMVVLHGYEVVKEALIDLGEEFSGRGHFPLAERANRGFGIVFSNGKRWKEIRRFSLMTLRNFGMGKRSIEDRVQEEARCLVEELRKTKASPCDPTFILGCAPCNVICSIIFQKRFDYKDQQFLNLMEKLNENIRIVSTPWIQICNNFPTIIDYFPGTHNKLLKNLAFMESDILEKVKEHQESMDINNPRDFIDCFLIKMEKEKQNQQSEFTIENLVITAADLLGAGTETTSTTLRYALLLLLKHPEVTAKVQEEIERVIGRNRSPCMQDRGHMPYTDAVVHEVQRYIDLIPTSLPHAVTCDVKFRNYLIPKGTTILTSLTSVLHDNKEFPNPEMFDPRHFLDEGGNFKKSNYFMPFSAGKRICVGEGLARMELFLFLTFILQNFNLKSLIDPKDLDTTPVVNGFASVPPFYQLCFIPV

O=c1c(-c2cccs2)nc2cnc(Oc3ccccc3)nc2n1Cc1cccs1
inactive: Potency [1] > 11.4 µM | activity change, negative = inhibition [2] -14% | activity change, negative = inhibition [3] 1.21% | activity, negative = inhibition [4] 1.3% | Potency [5] > 9.22 µM | Potency [6] | Potency [7] | Potency [8] | activation [9] 9.14% | Potency [10] | Potency [11] | Potency [12] | outcome [13]

Cc1nc2cnc(Oc3ccccc3)nc2n(Cc2cccs2)c1=O
inactive: Potency [1] > 11.4 µM | activity change, negative = inhibition [2] -17.8% | activity change, negative = inhibition [3] 20.1% | activity, negative = inhibition [4] -0.465% | Potency [5] > 9.22 µM | Potency [14] > 46 µM | Potency [6] | Potency [7] | Potency [8] | Potency [10] | Potency [11] | Potency [12] | outcome [13]

CNc1ncnc2ccc(-c3ccc4c(c3)OCO4)cc12
active: Potency [10] 0.891 µM | Potency [11] 0.631 µM | Potency [12] 0.355 µM
inactive: Potency [1] > 11.4 µM | activity change, negative = inhibition [2] -8.86% | activity change, negative = inhibition [3] 15.3% | activity, negative = inhibition [4] 12.6% | Potency [5] > 46 µM | Potency [14] > 46 µM | Potency [6] | Potency [7] | outcome [13]

CCNc1ncc2nc(-c3ccc(OC)cc3)c(=O)n(CCc3ccccc3)c2n1
inactive: Potency [1] > 11.4 µM | Potency [5] > 9.22 µM | Potency [14] > 46 µM | Potency [6] | Potency [10] | Potency [11] | Potency [12] | Potency [15] | outcome [13]
active: activity change, negative = inhibition [2] 107% [activator] | activity, negative = inhibition [4] 122% [activator] | Potency [9] 0.501 µM

COc1ccc2[nH]cc(CCNc3cc(-c4ccccc4Cl)ncn3)c2c1
inactive: Potency [1] > 11.4 µM | activity change, negative = inhibition [2] 0.747% | activity change, negative = inhibition [3] 9.26% | activity, negative = inhibition [4] -11.7% | Potency [5] > 46 µM | Potency [14] > 46 µM | Potency [6] | Potency [7] | outcome [13]
active: Potency [10] 12.6 µM | Potency [11] 12.6 µM | Potency [12] 12.6 µM | Potency [15] 20 µM

Cc1cnc(CNc2ncncc2-c2cccc(NS(C)(=O)=O)c2)cn1
inactive: Potency [1] > 11.4 µM | activity change, negative = inhibition [2] 3.85% | activity change, negative = inhibition [3] -0.565% | activity, negative = inhibition [4] 13.1% | Potency [5] > 46 µM | Potency [14] > 46 µM | Potency [6] | Potency [7] | Potency [8] | Potency [10] | Potency [11] | Potency [12] | Potency [15] | outcome [13]
active: Potency [16] 3.16 µM

CCNc1ncc2nc(-c3cc(F)cc(F)c3)c(=O)n(Cc3ccc(F)cc3)c2n1
active: Potency [9] 2 µM
inactive: Potency [1] > 11.4 µM | activity change, negative = inhibition [2] 20.2% | activity change, negative = inhibition [3] 28.9% | Potency [14] > 46 µM | Potency [6] | Potency [7] | Potency [10] | Potency [11] | Potency [12] | Potency [15] | outcome [13]

COc1ccccc1-c1cncnc1Nc1ccccc1
inactive: Potency [1] > 11.4 µM | activity change, negative = inhibition [2] -6.14% | activity change, negative = inhibition [3] -4.57% | activity, negative = inhibition [4] 5.08% | Potency [14] > 46 µM | Potency [7] | Potency [10] | Potency [11] | Potency [12] | Potency [15] | outcome [13]

O=c1c(-c2ccccc2)nc2cnc(Nc3ccccc3)nc2n1C[C@H]1CCCO1
inactive: Potency [1] > 11.4 µM | activity change, negative = inhibition [2] 1.69% | activity change, negative = inhibition [3] -14.2% | activity, negative = inhibition [4] -4.27% | Potency [5] > 9.22 µM | Potency [14] > 46 µM | Potency [6] | Potency [7] | Potency [8] | Potency [10] | Potency [11] | Potency [12] | Potency [15] | outcome [13]

N#CCCn1c(=O)c(-c2cc(F)cc(F)c2)nc2cnc(Nc3ccccc3)nc21
inactive: Potency [1] > 11.4 µM | activity change, negative = inhibition [2] 9.43% | activity, negative = inhibition [4] -15.8% | Potency [5] > 9.22 µM | Potency [14] > 46 µM | Potency [6] | Potency [7] | Potency [10] | Potency [11] | Potency [12] | Potency [15] | outcome [13]

COCCNc1nc(-c2ccoc2)nc2ccccc12
inactive: Potency [1] > 11.4 µM | activity change, negative = inhibition [2] 1.3% | activity change, negative = inhibition [3] -13.7% | activity, negative = inhibition [4] 8.88% | Potency [5] > 46 µM | Potency [14] > 46 µM | Potency [6] | Potency [8] | Potency [10] | Potency [11] | Potency [12] | Potency [15] | outcome [13]

COc1ccc(Oc2ncc3nc(-c4ccc(F)cc4)c(=O)n(C4CC4)c3n2)cc1
inactive: Potency [1] > 11.4 µM | activity change, negative = inhibition [2] 0.828% | activity, negative = inhibition [4] 14.5% | Potency [5] > 9.22 µM | Potency [14] > 46 µM | Potency [6] | Potency [7] | Potency [10] | Potency [11] | Potency [12] | Potency [15] | outcome [13]

COc1ncc2nc(-c3cn(C)c4ccccc34)c(=O)n(CCc3ccccc3)c2n1
inactive: Potency [1] > 11.4 µM | activity change, negative = inhibition [2] 24.3% | activity change, negative = inhibition [3] -1.31% | Potency [5] > 9.22 µM | Potency [14] > 46 µM | Potency [10] | Potency [11] | Potency [12] | Potency [15] | outcome [13]
active: Potency [9] 1 µM

COc1ccccc1-c1cc(N(C)Cc2ccco2)ncn1
active: Potency [17] 3.98 µM | Potency [10] 28.2 µM | Potency [11] 35.5 µM
inactive: Potency [1] > 11.4 µM | activity change, negative = inhibition [2] 28.4% | activity change, negative = inhibition [3] -15.8% | activity, negative = inhibition [4] 5.75% | Potency [5] > 46 µM | Potency [14] > 46 µM | Potency [6] | Potency [7] | Potency [12] | outcome [13]
